Results on 23 compounds are retold here after the supplement of paper PMC12350171.

Where a name gives a salt, the structure may show the parent alone. A number with no mark means an inactive call.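 How the source made its calls: active = normalised median growth AUC below 0.1 of DMSO control; inactive = AUC 0.1 or higher.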

Common to all, as to experiment: growth AUC normalised to DMSO control (median) (fraction of control); higher = less growth inhibition, active = hit call of the paper
Holding throughout (conditions): 20 µM

Assay [1] concerns P. vulgatus RND KO. The method, boiled down: (§1)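 Each strain went through two overnight passages under anaerobic conditions before growth in mGAM in 96-well plates, starting at OD578 0.01, with each compound from the approved-drug library at 20 μM and 1% DMSO. Inside an anaerobic incubator, OD578 was recorded every hour for 24 h. Growth curves were cut off at entry into stationary phase, and the area under the curve was calculated by the trapezoidal rule and normalised to vehicle wells on the same plate. Reported values are medians of three biological replicates.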

In assay [2] the test system is P. vulgatus WT. In outline: as §1
The test system of assay [3] is S. enterica typhimurium WT. In outline:
as §1

The subject of assay [4] is S. enterica typhimurium tolC KO. The method, boiled down: as §1
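Further: active when median AUC fell below 0.1.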

With `CC(=O)Oc1ccccc1C(=O)Nc1ncc([N+](=O)[O-])s1` [Nitazoxanide], the “growth AUC normalised to DMSO control” value in assay [1] was 0.0128 (active); in assay [2], 0.0145 (active); in assay [3], 0.922; in assay [4] it was 0.414.

In the case of `COc1cc(C(=O)N2CCOCC2)cc(OC)c1OC` [Trimetozine], the “growth AUC normalised to DMSO control” value in assay [1] was 1.01; in assay [2] it was 1.01; in assay [3], 0.996; in assay [4] it was 0.991.

Turning to `O=C(O)Cc1ccccc1Oc1ccc(Cl)cc1Cl` [Fenclofenac], the “growth AUC normalised to DMSO control” value in assay [1] is 0.992; in assay [2], 1.05; in assay [3], 1.02; in assay [4], 1.02.

As to `C[C@H](Cc1cc2c(c(C(N)=O)c1)N(CCCO)CC2)NCCOc1ccccc1OCC(F)(F)F` [Silodosin], the “growth AUC normalised to DMSO control” value in assay [1] is 1.06; in assay [2], 1.05; in assay [3] it was 1.01; in assay [4] it was 0.961.

Take `CCCN1CCCC[C@H]1C(=O)Nc1c(C)cccc1C` [Ropivacaine hydrochloride]: the “growth AUC normalised to DMSO control” value in assay [1] was 1.02; in assay [2], 1.03; in assay [3], 0.997; in assay [4], 1.

As to `C[C@@H]1CCO[C@H]2Cn3cc(C(=O)NCc4ccc(F)cc4F)c(=O)c(O)c3C(=O)N12` [Dolutegravir], the “growth AUC normalised to DMSO control” value is 0.0521 (active) in assay [1], 0.049 (active) in assay [2], 1 in assay [3] and 0.907 in assay [4].

As to `COc1ncnc(NS(=O)(=O)c2ccc(N)cc2)c1OC` [Sulfadoxine], the “growth AUC normalised to DMSO control” value was 0.981 in assay [1], 0.982 in assay [2], 0.99 in assay [3] and 0.993 in assay [4].

On to `NC(=O)OCC(COC(N)=O)c1ccccc1` [Felbamate], for which the “growth AUC normalised to DMSO control” value was 1 in assay [1], 1.04 in assay [2], 0.999 in assay [3] and 1 in assay [4].

Consider `Nc1ccc(S(=O)(=O)Nc2cnc3ccccc3n2)cc1` [Sulfaquinoxaline sodium salt], for which the “growth AUC normalised to DMSO control” value was 1.01 in assay [1], 1.04 in assay [2], 0.985 in assay [3] and 1 in assay [4].

For `CCCC(=O)N1CCCN(c2nc(N)c3cc(OC)c(OC)cc3n2)CC1` [Bunazosin hydrochloride], the “growth AUC normalised to DMSO control” value in assay [1] was 1.01; in assay [2], 1.01; in assay [3], 1; in assay [4], 0.994.

Turning to `COc1ccc(CNc2nc(N3CCC[C@H]3CO)ncc2C(=O)NCc2ncccn2)cc1Cl` [Avanafil], the “growth AUC normalised to DMSO control” value in assay [1] was 1; in assay [2], 1.03; in assay [3] it was 1.01; in assay [4], 0.962.

As for `Cc1ccc(O)c([C@H](CCN(C(C)C)C(C)C)c2ccccc2)c1` [Tolterodine tartrate], the “growth AUC normalised to DMSO control” value in assay [1] is 1.01; in assay [2] it was 1.01; in assay [3] it was 1; in assay [4] it was 0.971.

Consider `CCOc1ccccc1OCCN[C@H](C)Cc1ccc(OC)c(S(N)(=O)=O)c1` [(R)-Tamsulosin hydrochloride], for which the “growth AUC normalised to DMSO control” value was 0.997 in assay [1], 1.01 in assay [2], 1 in assay [3] and 0.965 in assay [4].

`CCOc1nc2cccc(C(=O)OCc3oc(=O)oc3C)c2n1Cc1ccc(-c2ccccc2-c2noc(=O)[nH]2)cc1` [Azilsartan medoxomil]: the “growth AUC normalised to DMSO control” value in assay [1] was 0.988; in assay [2] it was 0.962; in assay [3], 1; in assay [4], 0.998.

On to `COc1ccc(C(=O)c2ccc(C)cc2)c(O)c1` [Mexenone], for which the “growth AUC normalised to DMSO control” value in assay [1] was 0.999; in assay [2], 1; in assay [3], 1; in assay [4] it was 0.931.

As for `CC(C)c1cc2c(cc1S(=O)(=O)O)[C@@]1(C)CCC[C@@](C)(C(=O)O)[C@@H]1CC2` [Ecabet sodium], the “growth AUC normalised to DMSO control” value in assay [1] is 1.01; in assay [2] it was 1.02; in assay [3], 1.01; in assay [4], 0.988.

For `NC(=O)c1ncn([C@@H]2O[C@H](CO)[C@@H](O)[C@H]2O)c1O` [Mizoribine], the “growth AUC normalised to DMSO control” value in assay [1] was 1.04; in assay [2], 1.01; in assay [3], 1.01; in assay [4], 0.996.

Regarding `Nc1nc2[nH]cnc2c(=S)[nH]1` [Tioguanine], the “growth AUC normalised to DMSO control” value was 1.01 in assay [1], 1 in assay [2], 0.907 in assay [3] and 0.876 in assay [4].

As for `COc1cc(/C=C/C(=O)N2CCN(CC(=O)N3CCCC3)CC2)cc(OC)c1OC` [Cinepazide maleate], the “growth AUC normalised to DMSO control” value was 1.04 in assay [1], 1.08 in assay [2], 1.01 in assay [3] and 1.01 in assay [4].

For the compound `NC(=O)NS(=O)(=O)c1ccc(N)cc1` [Sulfacarbamide], the “growth AUC normalised to DMSO control” value was 0.997 in assay [1], 1.01 in assay [2], 0.995 in assay [3] and 1 in assay [4].

As to `CC(C)OC(=O)C(C(=O)OC(C)C)=C1SC=CS1` [Malotilate], the “growth AUC normalised to DMSO control” value is 0.988 in assay [1], 0.977 in assay [2], 1 in assay [3] and 0.899 in assay [4].

`C/C(=C(\CCOC(=O)c1ccccc1)SS/C(CCOC(=O)c1ccccc1)=C(/C)N(C=O)Cc1cnc(C)nc1N)N(C=O)Cc1cnc(C)nc1N` [Bisbentiamine]: the “growth AUC normalised to DMSO control” value is 1.02 in assay [1], 1.07 in assay [2], 1.01 in assay [3] and 0.999 in assay [4].

Take `CC(/C=C1\SC(=S)N(CC(=O)O)C1=O)=C\c1ccccc1` [Epalrestat]: the “growth AUC normalised to DMSO control” value is 1.01 in assay [1], 1.05 in assay [2], 1.01 in assay [3] and 0.921 in assay [4].
